13 compounds from PubChem BioAssay (NCI) can be followed below.

Some test systems named below: NCI-H23 lung; NCI-H226 lung; NCI-H322M lung; HOP-62 NSCLC; NCI-H460 lung; HOP-92 NSCLC; NCI-H522 lung; A549/ATCC NSCLC; 786-0 renal; COLO 205 colon.
What all share (test): NCI-60 one-dose screen, 48 h (100 = growth as untreated, 0 = no growth, -100 = all killed)
Conditions in all cases: 10 µM unless noted

Compounds without any hit were thinned out: in the full panel of roughly 83,000, 20% have a hit.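 Negative percent growth values reflect cell death: -40 means 40% of the cells present at the start died, and -100 means all died.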 Values without a mark were called inactive. Active and inactive are the calls of the source. Rule for the calls: active = growth percent below 10; inactive = the rest.

`O=C1/C(=C/c2ccccc2)CN(CCC(=O)N2C/C(=C\c3ccccc3)C(=O)/C(=C/c3ccccc3)C2)C/C1=C\c1ccccc1`: the growth in the assay with NCI-H23 lung was 85.4%; with NCI-H226 lung, 84.7%; in the assay with NCI-H322M lung it was 90.4%; with HOP-62 NSCLC, 118%; with NCI-H460 lung, 84.7%; with HOP-92 NSCLC, 63.1%. Besides, the growth is 53.9% in the assay on NCI-H522 lung, 88.2% in the assay with A549/ATCC NSCLC, 73% in the assay on 786-0 renal and 82.4% with COLO 205 colon.
Turning to `CCN(CC)CC(C)Nc1ccc([N+](=O)[O-])c2sc3ccccc3c(=O)c12` (stereo not given), the growth with NCI-H23 lung is 33.5%; with NCI-H226 lung, 24%; in the assay on NCI-H322M lung it was 26.6%; in the assay on HOP-62 NSCLC, 46.2%; in the assay with NCI-H460 lung, 9.64% (active); in the assay on HOP-92 NSCLC, 7.52% (active). Also, the growth is 0.683% (active) with NCI-H522 lung, 14.2% with A549/ATCC NSCLC, 16.3% in the assay on 786-0 renal and 10.8% with COLO 205 colon.
Regarding `COc1ccc(C(=O)c2sc3nc4c(cc3c2N)CCCC4)cc1OC`, the growth in the assay with NCI-H23 lung is 39.3%; in the assay with NCI-H226 lung it was 37.1%; in the assay on NCI-H322M lung, 86.8%; in the assay with HOP-62 NSCLC it was 38.5%; in the assay with NCI-H460 lung it was 13%; in the assay with HOP-92 NSCLC it was 67.3%. Further, the growth in the assay with NCI-H522 lung was 12.6%; in the assay with A549/ATCC NSCLC it was 41.4%; in the assay on 786-0 renal it was 66.1%; in the assay on COLO 205 colon it was 16.5%.
As to `CCCCCCCCCCCCCC1=NCCN1CCO`, the growth with NCI-H23 lung was 72%; in the assay on NCI-H226 lung, 95%; with NCI-H322M lung it was 93.5%; in the assay on HOP-62 NSCLC, 58.9%; in the assay on NCI-H460 lung, -68.9% (active); in the assay with HOP-92 NSCLC, 24.5%. The growth with NCI-H522 lung was 89%; with A549/ATCC NSCLC it was 65.1%; in the assay with 786-0 renal, 68.8%; in the assay on COLO 205 colon, -75% (active).
In the case of `CN1CCN(c2ccc3nc(-c4ccc5nc(-c6ccc(OCCC(C)(C)C)cc6)[nH]c5c4)[nH]c3c2)CC1`, the growth is -3.61% (active) in the assay with NCI-H23 lung; 95.3% with NCI-H226 lung; 40.7% in the assay with NCI-H322M lung; 21.5% with HOP-62 NSCLC; -80% (active) with NCI-H460 lung; 69.6% in the assay on HOP-92 NSCLC. Further, the growth was -38% (active) with NCI-H522 lung, -45.3% (active) in the assay with A549/ATCC NSCLC, -60.2% (active) in the assay on 786-0 renal and 5.08% (active) with COLO 205 colon.
Turning to `Cc1[nH]n(-c2ccccc2)c2nc3nncc3c(-c3ccc(Cl)cc3)c12`, the growth with NCI-H23 lung is 103%; in the assay with NCI-H226 lung, 104%; in the assay on NCI-H322M lung it was 114%; with HOP-62 NSCLC, 110%; in the assay on NCI-H460 lung, 102%; in the assay with HOP-92 NSCLC, 76.2%. The growth in the assay on NCI-H522 lung is 105%; with A549/ATCC NSCLC, 84.9%; with 786-0 renal it was 100%; in the assay with COLO 205 colon, 111%.
`COc1ccccc1/C=C(/C(=O)c1ccccc1)c1ccccc1`: the growth is 95.4% in the assay with NCI-H23 lung; 107% with NCI-H226 lung; 115% with NCI-H322M lung; 114% in the assay with HOP-62 NSCLC; 93.6% with NCI-H460 lung; 75.7% with HOP-92 NSCLC. Besides, the growth in the assay with NCI-H522 lung is 106%; in the assay on A549/ATCC NSCLC, 97.4%; in the assay with 786-0 renal, 103%; in the assay with COLO 205 colon, 122%.
`OCCNCCNc1c2ccccc2nc2ccccc12`: the growth in the assay on NCI-H23 lung is 64.8%; in the assay with NCI-H226 lung it was 58.3%; in the assay on NCI-H322M lung it was 52.7%; with HOP-62 NSCLC, 60.7%; with NCI-H460 lung, 54.6%; in the assay with HOP-92 NSCLC, 81.1%. Moreover, the growth in the assay on NCI-H522 lung was 41.6%; with A549/ATCC NSCLC, 98.2%; in the assay on 786-0 renal it was 84.9%; in the assay with COLO 205 colon it was 47.9%.
As for `COc1ccc(CNc2nccnn2)cc1`, the growth with NCI-H23 lung was 94.6%; in the assay on NCI-H226 lung, 92%; with NCI-H322M lung it was 103%; in the assay on HOP-62 NSCLC, 98.6%; in the assay with NCI-H460 lung it was 106%; in the assay with HOP-92 NSCLC, 108%. The growth in the assay on NCI-H522 lung was 85.4%; in the assay with A549/ATCC NSCLC, 96.9%; in the assay with 786-0 renal, 107%; in the assay with COLO 205 colon, 95%.
`O=C(NCc1cccc(C(F)(F)F)c1)[C@H](CCC(=O)N1CCN(C2CCCCC2)CC1)N1C(=O)[C@@H](N2C(=O)OC[C@@H]2c2ccccc2)[C@H]1/C(Cl)=C/c1ccccc1`: the growth is 68.4% with NCI-H23 lung; 73.2% in the assay with NCI-H226 lung; 36.4% with NCI-H322M lung; 55.6% in the assay with HOP-62 NSCLC; 47.8% with NCI-H460 lung; 32.6% in the assay on HOP-92 NSCLC. The growth in the assay with NCI-H522 lung is 33.7%; in the assay with A549/ATCC NSCLC it was 37.7%; in the assay on 786-0 renal it was 49.9%; with COLO 205 colon, 40.7%.
As to `CS(CCCCN=C=S)=NC(=O)c1c(F)c(F)c(F)c(F)c1F` (stereo not given), the growth in the assay with NCI-H23 lung is 80.6%; with NCI-H226 lung, 99.6%; in the assay on NCI-H322M lung, 85.6%; with HOP-62 NSCLC, 109%; in the assay on NCI-H460 lung it was 65.5%; in the assay with HOP-92 NSCLC, 80.8%. Besides, the growth with NCI-H522 lung was 20.6%; in the assay with A549/ATCC NSCLC it was 79.6%; with 786-0 renal, 94.3%; in the assay with COLO 205 colon it was 61.4%.
Consider `O=C(C[C@@H](C(=O)NCc1cccc(C(F)(F)F)c1)N1C(=O)[C@@H](N2C(=O)OC[C@@H]2c2ccccc2)[C@H]1/C=C/c1ccccc1)NC1CCN(Cc2ccccc2)CC1`, for which the growth in the assay on NCI-H23 lung is 36.2%; in the assay with NCI-H226 lung, 88.6%; with NCI-H322M lung it was 73.1%; in the assay on HOP-62 NSCLC it was 72.7%; with NCI-H460 lung it was 13.1%; in the assay with HOP-92 NSCLC it was 76.7%. Besides, the growth was 33.8% in the assay with NCI-H522 lung, 53.5% in the assay with A549/ATCC NSCLC, 76.3% with 786-0 renal and 45.7% in the assay on COLO 205 colon.
For the compound `Cc1noc(C)c1-c1cc(O)cc(C(O)c2ccccc2)c1` (stereo not given), the growth was 68.1% with NCI-H23 lung; 65.5% in the assay on NCI-H226 lung; 47.6% with NCI-H322M lung; 47.2% in the assay on HOP-62 NSCLC; 67.2% in the assay with NCI-H460 lung; 25.6% in the assay with HOP-92 NSCLC. The growth is 22.1% with NCI-H522 lung, 55.4% in the assay with A549/ATCC NSCLC, 54.8% with 786-0 renal and 37.1% in the assay on COLO 205 colon.
